Screen size: about 52,000 compounds; about 4,300 (8.3%) were called active. Only a selection was taken, and actives are over-represented in it overall. A number with no mark means an inactive call. No stated cut-off is given here; in the data, active means survival mostly below about 52% (no sharp cut-off); inactive means mostly above about 56%.
These compounds were tested on DeltatarO mutant (assay: growth inhibition of S. aureus wild type versus tarO mutant, primary screen, teichoic acid synthesis inhibitors, RN4220, OD600 (AID 463173)). Settings: OD600, 18 h, stronger effect = lower value, screened at 18.75 µg/mL (by protocol).

Going from Cc1ccc(-n2ncc(C(=O)NCCN3CCc4ccccc4C3)c2C2CCNCC2)cc1C to COC(=O)c1ccccc1NS(=O)(=O)c1cc2c(cc1C)N(C)CCO2, the survival falls from 95% to 87%.

First: O=C(c1ccc(F)cc1)N1CCC(c2nc3ccccc3o2)CC1
Second: O=C(Cn1c(=O)nc(-c2ccccc2)c2cc(Cl)ccc21)N1CCN(c2ccc(F)cc2)CC1
The survival of the first is lower: 83% for the first, 99% for the second.

Going from Cc1nnc(SCc2ccccc2)c2cc3sccc3n12 to Cc1nnc2c(Nc3cccc(O)c3)nc3ccccc3n12, the survival rises from 53% to 68%.

Compared with COc1ccc(CCN(Cc2nc3ccccc3c(=O)[nH]2)C(=O)C(C)C)cc1, COc1ccc(CN(Cc2ccco2)C(=O)COc2ccccc2Cl)cc1 is lower in survival: 101% for the first, 51% for the second.

CC(C)(C)c1nnc(NC(=O)CS(=O)(=O)Cc2ccccc2)s1 and CCC(CC)C(=O)Nc1nnc(C(C)(C)C)s1 are the same in survival: 95% for the first, 95% for the second.

Going from CCn1nnc2cc(C(=O)Nc3cccc(C)c3C)ccc21 to Cc1ccccc1NC(=O)c1ccc2[nH]c(C)c(C)c2c1, the survival rises from 72% to 123%.

Compared with Clc1ccc(NCCC2=CCCCC2)nn1, CN(C)CCNc1ccc(Cl)nn1 is higher in survival: 84% for the first, 96% for the second.

First: COc1ccccc1-c1nc(SCC(=O)NCc2ccc(C)cc2)c2c(=O)n(C)c(=O)n(C)c2n1
Second: Cc1ccc(CNC(=O)c2sc3nc(C)cc(C)c3c2-n2cccc2)cc1
The survival of the first is lower: 69% for the first, 90% for the second.

Going from COC(=O)c1sc2cccc(F)c2c1S(=O)(=O)Nc1cc(C)c(Cl)cc1OC to COC(=O)c1sc2cccc(F)c2c1S(=O)(=O)Nc1ccc(C)cc1Cl, the survival rises from 89% to 91%.

Compared with COC(=O)c1sc2cccc(F)c2c1S(=O)(=O)Nc1ccc(N(C)C)cc1, CCOC(=O)c1sc2cccc(F)c2c1S(=O)(=O)Nc1ccccc1F is higher in survival: 66% for the first, 99% for the second.

First: COc1cc(C(=O)N2CCN(CCc3ccccn3)CC2)cc(OC)c1OC
Second: COc1cccc(-n2c(C)nc3cc(C(=O)O)ccc32)c1
The survival of the first is lower: 66% for the first, 177% for the second.

Compared with Cc1ccc2nc(-c3cccc(Cl)c3)c(Nc3ccc4c(c3)OCO4)n2c1, Cc1cccc(Nc2cc(C)nc3nc(-c4ccccc4)nn23)c1 is higher in survival: 75% for the first, 95% for the second.

First: COc1cc(NC(=O)C2CCCN(S(=O)(=O)c3ccc4c(c3)CCCC(=O)N4)C2)cc(OC)c1 (stereo not given)
Second: O=S(=O)(NC1CCc2ccccc21)c1ccc(S(=O)(=O)N2CCCC2)cc1 (stereo not given)
The survival of the first is higher: 94% for the first, 82% for the second.

Going from CCCc1cc(=O)[nH]c(SCc2nc(-c3ccc(C)cc3)no2)n1 to CCc1cc(=O)[nH]c(SCc2nc(-c3ccccc3)no2)n1, the survival rises from 78% to 95%.

Going from CCc1cc(=O)[nH]c(SCc2nc(-c3cccc(Cl)c3)no2)n1 to O=c1cc(-c2ccccc2)nc(SCc2nc(-c3ccc(C(F)(F)F)cc3)no2)[nH]1, the survival rises from 49% to 188%.

Compared with COc1ccccc1CNC(=O)c1cc2c(s1)-c1ccc(Cl)cc1SC2, CC(=O)c1cccc(NC(=O)c2cc(-c3ccc(Cl)s3)nc3ccccc23)c1 is lower in survival: 79% for the first, 77% for the second.

Compared with Cc1ccccc1Nc1nnc(-c2ccc(C)c(S(=O)(=O)N3CCOCC3)c2)c2ccccc12, Cc1cccc(-c2nc(N3CCN(c4ccc(F)cc4)CC3)c3ccccc3n2)c1 is lower in survival: 85% for the first, 54% for the second.

Compared with O=C(NC(CO)C(=O)O)c1ccncc1 (stereo not given), CC1Cc2cc(S(=O)(=O)CCC(=O)Nc3ccccc3F)ccc2N1C(=O)C1CC1 (stereo not given) is higher in survival: 94% for the first, 100% for the second.

Compared with CCc1ccc(Cc2cnc(NC(=O)c3ccc4c(c3)CC(c3ccccc3)OC4=O)s2)cc1 (stereo not given), Fc1ccc(Nc2nc(SCc3ccc(Cl)cc3)nc3ccccc23)cc1 is higher in survival: 51% for the first, 92% for the second.

Going from Cc1nnc2c3ccccc3nc(Nc3cccc(O)c3)n12 to Oc1ccc(Nc2ncnc3ccccc23)cc1, the survival falls from 101% to 77%.

In the case of CCC(=O)Nc1nnc(C(C)(C)C)s1, the survival is reported as 51% (active).
Clc1ccc(NC2CCCCC2)nn1 was tested, and the survival was 66% (active).
With CCOc1ccccc1NS(=O)(=O)c1c(C(=O)OC)sc2cccc(F)c12 the survival was 20% (active).
In the case of COC(=O)c1sc2cccc(F)c2c1S(=O)(=O)Nc1cc(OC)cc(OC)c1, the survival is reported as 8% (active).
For CCc1cc(=O)[nH]c(SCc2nc(-c3ccc(C(F)(F)F)cc3)no2)n1, the survival was 32% (active).
For CCCc1cc(=O)[nH]c(SCc2nc(-c3ccccc3)no2)n1, the survival was 0% (active).
Oc1cccc(Nc2nc(-c3ccccc3)nc3ccccc23)c1 was tested, and the survival was 10% (active).
In the case of Oc1ccc(Nc2nc(-c3ccc(Cl)cc3)nc3ccccc23)cc1, the survival is reported as 3% (active).
In the case of Cc1cccc(Nc2nc(-c3ccccc3)nc3ccccc23)c1, the survival is reported as 1% (active).
For CC(=O)c1cccc(Nc2nc(-c3ccccc3Cl)nc3ccccc23)c1, the survival was 38% (active).

Reference: PubChem BioAssay AID463173 (ICCB-Longwood Screening Facility, Harvard Medical School, 2010)
